{
  "source": "ChEMBL document CHEMBL1157539",
  "about": "“Thousands of chemical starting points for antimalarial lead identification” (Nature, 2010)",
  "data": [
    {"test_system": "HepG2", "assay": "GSK_TCMDC: Percent inhibition of human HepG2 cell line. Test compounds present at 10uM.", "assay_type": "functional", "units": {"Inhibition": "%"}, "values": [
      {"compound": "Cc1cc(N2CCCC2)nc(Nc2ccc(NC(=O)c3ccc4c(c3)OCO4)cc2)n1", "Inhibition": 26},
      {"compound": "Cc1cc(NC(=O)c2cccs2)ccc1OC1CCN(Cc2ccc(F)cc2)CC1.O=C(O)C(F)(F)F", "Inhibition": 7},
      {"compound": "CC(=O)c1cccc(S(=O)(=O)NCCCNc2nc3cc(C)cc(C)c3cc2C#N)c1", "Inhibition": 11},
      {"compound": "COc1ccc(S(=O)(=O)Nc2cc(C)cc(Br)c2OC)cc1N1CCN(C(=O)C(Cl)(Cl)Cl)CC1.Cl", "Inhibition": 9},
      {"compound": "COc1nc(NCC(C)C)nc(Oc2ccc(=O)n(Cc3ccccc3)n2)n1", "Inhibition": 1},
      {"compound": "Cc1cc(N[C@@H](Cc2ccccc2)C(=O)Nc2ccccc2)nc(NCC2CCCCC2)n1.O=C(O)C(F)(F)F", "Inhibition": 12},
      {"compound": "COc1ccc(NC(=O)/C=C/c2ccc(Cl)c(C(F)(F)F)c2)cc1OCCN(C(C)C)C(C)C.O=C(O)C(F)(F)F", "Inhibition": 18},
      {"compound": "CCCCCCCN1CC[C@@H](CCCc2ccnc3ccc(OCCCCN/C(N)=N/O)cc23)[C@@H](CC)C1.O=C(O)C(=O)O", "Inhibition": 27},
      {"compound": "Cc1csc(-c2ncc(OC[C@@H](N)Cc3ccccc3)cc2-c2ccc3[nH]nc(C)c3c2)c1.O=C(O)C(F)(F)F", "Inhibition": 48},
      {"compound": "CN1CCCN(Cc2ccc(-c3cccc(NC(=O)c4ccc(C#N)cc4)c3)cc2)CC1.O=C(O)C(F)(F)F", "Inhibition": 29},
      {"compound": "CC(C)Cc1cnc2nc(N)nc(N)c2c1.Cl", "Inhibition": 66},
      {"compound": "NC(=O)c1cnc2cc(-c3ccncc3)cc(Nc3ccc(NC(=O)C4CCCCC4)cc3)c2c1", "Inhibition": 58},
      {"compound": "Cc1sc(N2CCCCC2)nc1C(=O)Nc1ccc(F)cc1C(F)(F)F.O=C(O)C(F)(F)F", "Inhibition": 0}
    ]}
  ]
}
